Shown are actives, neighbours in structure and some others; about 15% of the full set was active somewhere.
Pf growth 96h – P. falciparum growth inhibition at 96 hours. P. falciparum luciferase reporter growth, 96 h. Potency, µM (top dose mostly 28.7 µM), for the others: at the top dose activity change, negative = inhibition, hits mostly inhibitors. 6.9% of 320,000 active; further: potency means the concentration at half of the fitted maximal effect; on the % scale 0 is the no-effect control and ±100 the full control effect
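P. falciparum expressing integrated firefly luciferase, in erythrocytes at 2% hematocrit, 0.05% parasitemia, incubated with compounds 96 h at 37 C, 5% CO2. Growth inhibition read as loss of luminescence; two-generation exposure targets delayed-death apicoplast inhibitors.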
Pf growth 48h – P. falciparum growth inhibition at 48 hours (one generation); Potency, µM (series often up to 28.7 µM), inactives show at the top dose activity change, negative = inhibition, actives largely listed as inhibitors; 5.9% of 310,000 active; P. falciparum luciferase growth in erythrocytes, 48 h; further: potency means the concentration at half of the fitted maximal effect; on the % scale 0 is the no-effect control and ±100 the full control effect
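Compounds are pin-transferred into medium, infected erythrocytes (2% hematocrit, 0.1% parasitemia final) are added, and plates sit one parasite generation at 37 C in 5% CO2. Detection reagent is then added and luminescence measured.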
HCMV antiviral – human cytomegalovirus inhibition | HFF cells, HCMV-luciferase reporter, 72 h; stronger effect = lower value | activity change, negative = inhibition, % at 57.5 µM | 4.5% of 410,000 active | AID 1259415; in the data active means activity change below about -60%; inconclusive means no clear call, values can overlap the other calls; inactive means above about -39%; further: on the % scale 0 is the no-effect control and ±100 the full control effect
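Inhibition of viral replication was scored as loss of reporter luminescence in HFFs infected with HCMV-luciferase (MOI 1 PFU/cell) for 72 h; compounds tested at 2 doses, normalized to buffer and Salinomycin controls.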
HCV inhibitor – blocks hepatitis C virus | Huh7.5.1 HCVcc-Cre infection, luciferase reporter, 44 h | Potency, µM (titrated, usually from 41.8 µM), inactives show top-dose activity change, negative = inhibition, actives largely listed as inhibitors | 3.4% of 340,000 active; further: potency means the concentration at half of the fitted maximal effect; on the % scale 0 is the no-effect control and ±100 the full control effect
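Cells seeded at 1,000/well and cultured 4 h, then compounds added followed by HCVcc-Cre virus (~0.5 moi). After 44 h further culture, luciferase substrate was added, plates held 15 min at room temperature, and luminescence read for 15 sec.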
Sm TGR block – blocks Schistosoma mansoni thioredoxin glutathione reductase; Q962Y6; purified TGR, DTNB reduction, TNB absorbance 405 nm; Potency, µM (highest dose often 114 µM), for the others: at the highest dose activity change, negative = inhibition, hits mostly inhibitors; 3% of 360,000 active; further: potency means the concentration at half of the fitted maximal effect; on the % scale 0 is the no-effect control and ±100 the full control effect; nearly all actives have a fitted effect of over 60% in size
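First, TGR (20 nM dispensed) and NADPH were mixed with compound. Second, a 15 min room-temperature incubation followed. Third, further NADPH and then DTNB were added to start the reaction. Finally, TNB absorbance was monitored kinetically.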
SARS PLP yeast – blocks SARS-CoV papain-like protease in a yeast assay | S. cerevisiae expressing SARS-CoV PLpro, growth rescue | Potency, µM (titrated, usually from 32.9 µM), without a hit: at the top dose activity, positive = growth rescue, actives largely listed as activators | 0.19% of 330,000 active; calls by dose curve; further: potency means the concentration at half of the fitted maximal effect; 0% is about no effect; nearly all actives have a fitted effect of over 55% in size
Starred values were filed as active, the others as inactive; ? = inconclusive; . = no result given; [ ] = another dose, or the depositor's remark. Unless noted, the call rests on the fitted dose curve; in most records, active means well fitted curve in the direction sought with a large enough effect; inconclusive means small, poorly fitted or top-dose-only effect, or another doubt; inactive means no such curve, though single readings can be large; an effect the other way counts as inactive or inconclusive.

SMILES	Pf growth 96h	Pf growth 48h	HCMV antiviral	HCV inhibitor	Sm TGR block	SARS PLP yeast
CCCN1C(=O)/C(=C/c2cc(C)n(C)c2C)SC1=Nc1ccc(OC)cc1	13.1µM*	?	-2.1	?	-24.3%	-5.4%
CCOc1ccc(S(=O)(=O)N(CC)CC)cc1NC(=O)c1ccc(N2CCCC2=O)cc1	?	10.4µM*	26.9	?	-19.4%	9.1%
CCCN(C(=O)C(C)Oc1cccc(Cl)c1)c1c(N)n(Cc2ccccc2)c(=O)[nH]c1=O (stereo not given)	?	?	60.9	7.2%	2.1%	2.2%
Cc1oc2ncn(CC(C)C)c(=O)c2c1C(=O)N1CCN(c2cccc(C(F)(F)F)c2)CC1	.	.	-23.7	.	5.7%	.
CC(=O)Nc1ccc(S(=O)(=O)N2CCC3(CC2)CC(=O)c2ccccc2O3)cc1	?	-28.3%	-15.7	0.6%	0.8%	-1.2%
COc1ccc(-c2oc3ccc(-c4cc(OC)c(OC)c(OC)c4)cc3c2-c2ccc(OC)nc2)cc1	3.29µM*	?	24.5	2.6%	1.2%	-2.8%
O=C(Nc1ccccc1)ON=C1CCCC1	?	8.28µM*	25.2	12.1%	-4.3%	-71.8%
CCc1ccc(N/C(SCc2ccccc2C)=C(/C#N)C(=O)NCc2ccco2)cc1	12.7%	13.1µM*	-19.8	?	8.2%	-3.6%
CC(C)(C)C(CO)NC(=O)c1ccc[nH]1 (stereo not given)	33.6%	38.5%	-9.6	0.5%	-4.8%	-2.0%
CN(C)c1nc(SCC(=O)Nc2ccccc2)nc(N2CCOCC2)n1	?	-18.5%	-1.9	?	0.0%	-6.9%
Cc1nc(-n2nc(C)c(CCC(C)C)c2C)sc1C(=O)Nc1ccc(Br)cc1	.	.	18.6	.	-1.0%	.
COc1ccc(N2CCC(CNC(=S)Nc3cccc(C)c3)C2)cc1 (stereo not given)	82.5%	13.1µM*	?	-16.8%	-10.6%	5.8%
Cc1ccc(NC(=O)c2ccc(Cl)c(N3C(=O)C=CC3=O)c2)cc1	38.3%	51.5%	-12.0	5.9%	0.562µM*	-33.5%
O=C(Nc1cccc(OC(F)(F)F)c1)C1Cc2c(-c3cccc(F)c3)ccnc2O1 (stereo not given)	.	.	-33.3	.	.	.
CCOC(=O)C1=C(N)n2c(s/c(=C\c3ccco3)c2=O)=C(C(=O)OC(C)C)C1c1ccco1 (stereo not given)	?	2.94µM*	-19.9	?	1.3%	-20.7%
CCSc1nc2c(c(=O)[nH]c(=O)n2C)n1C	-11.9%	-25.6%	17.3	13.0%	5.1%	2.9%
COc1ccc(-c2c(C)[nH]n3c(=O)c(Cc4ccccc4)c(C)nc23)cc1OC	133.1%	-24.0%[5.75 µM]	-23.6	?	1.4%	0.5%
CCN1CC(=O)Nc2cc(S(=O)(=O)N3CCOCC3)ccc21	-20.4%	?	-60.4*	-5.9%	-21.3%	1.3%
COc1ccccc1NC(=O)c1cc2cc(Br)ccc2cc1O	?	2.94µM*	-28.9	11.2µM*	6.8%	-20.0%
COc1cccc(/C=N/N2CCN(Cc3ccccc3)CC2)c1O	7.38µM*	9.8%	7.7	3.1%	-13.6%	11.6%
Cc1cc(NC(=O)COn2nnc3ccc(S(C)(=O)=O)cc32)ccc1Br	26.4%	-9.9%	?	10µM*	-19.9%	-8.1%
Cn1nc(C(=O)OCC(=O)Nc2cc(Cl)ccc2C#N)c2ccccc2c1=O	-20.1%	6.6%	7.0	-2.3%	5.5%	-0.4%
CN1CC(=O)N2C(c3ccc(Cl)cc3)c3[nH]c4ccccc4c3C[C@H]2C1=O (stereo not given in full)	13.1µM*	8.28µM*	26.1	-5.7%	-16.2%	1.9%
Cc1ccc(C)c(Cn2c(CN(C)Cc3ccccc3)nc3c2c(=O)n(C)c(=O)n3C)c1	13.1µM*	.	?	?	8.5%	1.3%
CC(=O)Nc1ccc(C(=S)NCCCO)cc1	22.2%	26.2%	48.9	21.3%	9.3%	6.5%
SMILES	Pf growth 96h	Pf growth 48h	HCMV antiviral	HCV inhibitor	Sm TGR block	SARS PLP yeast
CC(C)(C)c1ccc(C(=O)Nc2sc3c(c2C(=O)O)CCC3)cc1	27.5%	-28.8%	-76.0*	-20.2%	-13.9%	-2.3%
CCCn1c(=O)c2[nH]c(-c3ccc(OCC(=O)Nc4ccc(C#N)cc4)cc3)nc2n(CCC)c1=O	49.0%	-10.8%	-25.6	8.8%	-0.3%	.
O=C(CCCCCn1c(=O)c2sccc2n(CC(=O)Nc2cc(C(F)(F)F)ccc2Cl)c1=O)NCc1ccccc1Cl	.	.	-32.6	.	0.5%	.
Cc1cccn2c(CNCC3(c4ccccc4)CCCC3)c(C(=O)N3CCOCC3)nc12	-14.6%	?	-100.9*	-30.5%	-6.3%	0.2%
O=C(Nc1ccc(Oc2cccc(C(F)(F)F)c2)nc1)c1ccccc1	14.7µM*	10.4µM*	-30.3	?	2.5%	-1.2%
CC(C)C[C@@H](CNC(=O)OC(C)(C)C)NC(=O)c1nc[nH]c1C(=O)N[C@@H](CC(C)C)C(=O)CNC[C@H](CC(C)C)NC(=O)c1nc[nH]c1C(=O)N[C@@H](Cc1c[nH]c2ccccc12)C(=O)OC(C)(C)C	.	.	25.4	35.1%	.	-14.4%
Cc1cc(Cl)ccc1NC(=S)NCCc1ccc(Cl)cc1	?	?	-83.1*	?	3.8%	-17.8%
COc1ccc(-c2[nH][nH]c(=O)c2NC(=O)c2ccccn2)cc1	.	.	-6.2	.	.	.
CCN(CC)c1ccc(S(=O)(=O)N2CCCCC2)cc1NC(=O)CSCc1c(C)noc1C	.	.	13.8	?	.	.
CCc1ccc2oc(-c3ccc(C)c(NC(=O)c4ccc(C#N)cc4F)c3)nc2c1	.	.	41.3	.	6.4%	.
C[C@]12C=CC(=O)N[C@@H]1CC[C@@H]1C2CC[C@]2(C)C(C(=O)Nc3cc(C(F)(F)F)ccc3C(F)(F)F)CC[C@@H]12 (stereo not given in full)	3.38µM*	4.78µM*	.	.	.	.
O=C(Nc1cccc(F)c1)N1CC=C(n2c(=O)[nH]c3ccccc32)CC1	31.8%	10.4µM*	-11.3	?	-4.5%	-5.5%
COc1ccc(-n2c(COc3ccc4ccccc4c3)nnc2SCC(=O)NCc2ccco2)cc1	.	10.4µM*	-24.1	?	-33.1%	-2.9%
Cc1cc(OC(=O)c2ccccc2F)c([N+](=O)[O-])c(=O)[nH]1	-25.1%	30.3%	0.0	-15.1%	-2.6%	25.7%
Cc1ccc(-n2c(=O)c3c(c4cc(C)ccc4n3C)n(CC(=O)Nc3ccc(F)cc3)c2=O)cc1	.	.	-75.1*	.	-2.6%	.
O=C(/C=C/c1ccccc1)Nc1cccc(C(=O)N2CCCCC2)c1	.	.	41.8	?	.	.
CCCn1c(SCC(=O)Nc2cccc(NC(C)=O)c2)nnc1C(C)C	4.15µM*	10.8%	-3.7	13.4%	6.0%	7.5%
Cc1ccc(NC(=O)c2cc(S(=O)(=O)N3CCCCC3)cs2)cc1	?	.	-81.2*	?	2.1%	3.6%
COCCn1c(N)c(C(=O)NCC2CCCO2)c2nc3ccccc3nc21 (stereo not given)	47.5%	?	-11.1	-17.6%	11.6%	-1.9%
COc1ccccc1C(=O)NCCC(=O)N1CCN(c2ccccc2Cl)CC1	11.7µM*	8.28µM*	2.7	22.4%	-9.7%	0.4%
Clc1ccc(/C=N/N2CCN(Cc3ccccc3)CC2)cc1	19.7%	33.8%	-34.8	12.1%	-0.3%	-3.2%
